Data as given in PubChem BioAssay (Tox21).
“And” between values parts separate entries of the source, which are not always exact repeats. Equal values may be shown once. Values without a mark were called inactive. Results filed as inconclusive are left out. A call without a number means that no potency is given here. The source made the active and inactive calls. Unless noted, the call rests on the fitted dose curve; in most records, active means well fitted curve in the direction sought with a large enough effect in the repeat runs; inconclusive means weak or mixed curves; inactive means no such curve, though single readings can be large; an effect the other way counts as inactive or inconclusive.

How the values were obtained:
[1] = qHTS assay for small molecule agonists of the p53 signaling pathway (AID 651631; calls by dose curve; further: nearly all actives have a fitted effect of over 15% in size)
Outline: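 Fluorescence intensity from cleaved LiveBLAzer B/G substrate (2 h, room temperature) served as the signal. Beforehand, HCT-116 reporter cells bearing p53 response elements were treated 16 h at 37 °C with DMSO-dissolved compounds.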

[2] = qHTS assay for small molecule agonists of the p53 signaling pathway - cell viability (AID 651633; calls by dose curve; further: nearly all actives have a fitted effect of over 30% in size; further: potency means the concentration at half of the fitted maximal effect)
Outline: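 p53RE-bla cells were treated with compound for 16 hours at 37 C. Cytotoxicity was then measured as CellTiter-Glo luminescence after 30 min at room temperature.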

[3] = qHTS assay for small molecules that induce genotoxicity in human embryonic kidney cells expressing luciferase-tagged ATAD5 - cell viability (AID 651634; calls by dose curve; further: nearly all actives have a fitted effect of over 25% in size; further: potency means the concentration at half of the fitted maximal effect)
Outline: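 Cells (HEK293T, luciferase-tagged ATAD5) are seeded at 2,000 per well, dosed with compound or DMSO vehicle, and incubated 15.5 hr at 37C and 5% CO2. CellTiter-Fluor is added for 30 min before fluorescence is measured.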

[4] = qHTS assay for small molecule disruptors of the mitochondrial membrane potential - cell viability (AID 720634; calls by dose curve;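 further: human HepG2 liver cancer cells; series mostly up to about 83 µM; nearly all actives have a fitted effect of over 20% in size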)
Outline: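 Cytotoxicity was measured by ATP quantitation in HepG2 wells that had first been treated with compound for 1 hr and stained with m-MPI dye; CellTiter-Glo incubation was 30 min at room temperature.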

[5] = qHTS assay for small molecule disruptors of the mitochondrial membrane potential (AID 720635); further: potency means the concentration at half of the fitted maximal effect
Outline: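 HepG2 cells exposed to compound 1 hr at 37C, then Mito-MPS dye 30 min. Ratio read of aggregate (540/590 nm) versus monomer (490/535 nm) fluorescence.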

[6] = qHTS assay to test for compound auto fluorescence at 590 nm (red) in HepG2 cells (AID 720674)
Outline: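 HepG2 cells, 2,000 per well in MEM with 10% FBS, attached overnight at 37 C, then got 23 nL compound or DMSO. After 1 hr at 37 C, 5% CO2, red fluorescence was read at 540/590 nm against Rose Bengal sodium as reference.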

[7] = qHTS assay to test for compound auto fluorescence at 535 nm (green) in HepG2 cells (AID 720675)
[8] = qHTS assay to test for compound auto fluorescence at 460 nm (blue) in HEK293 cells (AID 720678)
Outline: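 Measured: blue fluorescence (Ex 405/Em 460 nm) of compound-treated HEK293 cells, incubated overnight at 37C with 5% CO2 and scaled to triamterene equivalents.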

[9] = qHTS assay to test for compound auto fluorescence at 590 nm (red) in HEK293 cells (AID 720679)
Outline: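 Using HEK293 cells at 2,000 per well, the screen added 23 nL of each compound after cell attachment and incubated overnight (37C, 5% CO2). The plate reader then captured red-label fluorescence, Ex/Em 540/590nm.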

[10] = qHTS assay for small molecules that induce genotoxicity in human embryonic kidney cells expressing luciferase-tagged ATAD5 (AID 651632); further: nearly all actives have a fitted effect of over 15% in size; further: potency means the concentration at half of the fitted maximal effect
Outline: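 Cells were seeded at 2,000 per well, dosed with compound, and incubated 16 hr at 37C in 5% CO2. Luciferase activity was then quantified after a 30 min room-temperature incubation with Amplite.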

SMILES | Potency [1] | Potency [2] | Potency [3] | outcome [4] | Potency [5] | outcome [6] | outcome [7] | outcome [8] | outcome [9] | Potency [10] | fluorescence, relative to Rose Bengal [6] | fluorescence, % of fluorescein control [7] | fluorescence, % of triamterene [8] | fluorescence, % of fluorescent control [9]
CC12CCC(C(=O)C1=O)C2(C)C (centres undefined) | inactive | inactive | inactive | inactive | inactive | inactive | inactive | inactive | inactive | – | – | – | – | –
COc1cc2c(cc1OC)-c1cc3ccc(OC)c(OC)c3c[n+]1CC2 | inactive | inactive | inactive | inactive | 17.4 µM (active) | inactive | inactive | inactive | inactive | – | – | – | – | –
NC(=O)Cc1cccc2ccccc12 | inactive | inactive | inactive | inactive | – | inactive | – | inactive | inactive | – | – | – | – | –
Clc1cc(Cl)c(Cl)nc1Cl | inactive | inactive | inactive | inactive | inactive | inactive | inactive | inactive | inactive | – | – | – | – | –
N[C@H](C(=O)O)[C@@H](O)c1ccc(O)c(O)c1 | – | inactive | inactive | – | 26.6 µM (active) | inactive | inactive | inactive | inactive | inactive | – | – | – | –
CCCCCCCCN1CCCC1=O | – | inactive | inactive | inactive | – | inactive | inactive | inactive | inactive | inactive | – | – | – | –
CC(C)(N)C#N | – | inactive | inactive | – | – | inactive | inactive | inactive | inactive | inactive | – | – | – | –
CC1(C)[C@@H]2CC[C@@]1(C)[C@H](O)C2 | – | inactive | inactive | – | – | inactive | inactive | inactive | inactive | inactive | – | – | – | –
C=CCOCC(O)CO (centres undefined) | – | inactive | inactive | – | – | inactive | inactive | inactive | inactive | inactive | – | – | – | –
COc1cc(C(=O)OC(COCCC(C)C)CN2CCOCC2)cc(OC)c1OC (centres undefined) | – | inactive | inactive | – | inactive | inactive | inactive | inactive | inactive | inactive | – | – | – | –
Cc1nc2ccc(CN(C)c3ccc(C(=O)N[C@@H](CCC(=O)O)C(=O)O)s3)cc2c(=O)[nH]1 | – | 106 nM (active) and 150 nM (active) | inactive | – | inactive | inactive | inactive | inactive | inactive | inactive | – | – | – | –
CC(=O)O[C@@]12CO[C@@H]1C[C@H](O)[C@@]1(C)C(=O)[C@H](O)C3=C(C)[C@@H](OC(=O)[C@H](O)[C@@H](NC(=O)OC(C)(C)C)c4ccccc4)C[C@@](O)([C@@H](OC(=O)c4ccccc4)[C@H]21)C3(C)C | – | inactive | 11.9 nM (active) and 8.4 nM (active) | inactive | – | inactive | – | inactive | inactive | inactive | – | – | – | –
CCOC(=O)OC(C)OC1=C(C(=O)Nc2ccccn2)N(C)S(=O)(=O)c2ccccc21 (centres undefined) | – | inactive | inactive | inactive | – | inactive | inactive | inactive | inactive | 3.35 µM (active) | – | – | – | –
CCOC(=O)c1cnc2c(cnn2CC)c1NN=C(C)C | – | inactive | inactive | inactive | – | inactive | inactive | inactive | inactive | inactive | – | – | – | –
C[N+]12CCC(CC1)C(OC(=O)C(O)(c1ccccc1)c1ccccc1)C2 (centres undefined) | – | inactive | inactive | – | inactive | – | – | – | – | inactive | 0.0225% [at 18.6 µM] | -0.0019% [at 18.6 µM] | 0.0716% [at 18.6 µM] | -0.175% [at 18.6 µM]
Cc1ncc([C@@H](CCCCCCc2ccc3c(n2)NCCC3)CC(=O)O)cn1 | – | inactive | 27.3 nM (active) | inactive | – | inactive | inactive | inactive | inactive | inactive | – | – | – | –
CN(C)C(=O)Oc1cccc([N+](C)(C)C)c1 | – | inactive | inactive | inactive | – | inactive | inactive | inactive | inactive | inactive | – | – | – | –
